# Screening data deposited in PubChem BioAssay by National Center for Advancing Translational Sciences (NCATS).
# VACV Venus inh: qHTS for Stage-Specific Inhibitors of Vaccinia Orthopoxvirus: Venus Reporter Primary qHTS; Vaccinia virus Venus reporter expression, fluorescence; Potency, µM (series often up to 36.5 µM), inactives show at the highest dose activity change, negative = inhibition, hits mostly inhibitors; 330,000 compounds, 0.46% hits; calls by dose curve; tested in A549 cells; further: potency means the concentration at half of the fitted maximal effect; nearly all actives have a fitted effect of over 30% in size
# FBPA Giardia inh: qHTS Assay for Inhibitors of Fructose-1,6-bisphosphate Aldolase from Giardia Lamblia | Potency, µM (highest dose often 59.6 µM), for the others: at the highest dose activity, negative = inhibition, hits mostly inhibitors | AID 2451, 2010 | 290,000 compounds, 0.71% hits | A8B2U2 | purified Giardia FBPA; further: potency means the concentration at half of the fitted maximal effect; nearly all actives have a fitted effect of over 55% in size
# Target sequence (A8B2U2 whole entry, looked up): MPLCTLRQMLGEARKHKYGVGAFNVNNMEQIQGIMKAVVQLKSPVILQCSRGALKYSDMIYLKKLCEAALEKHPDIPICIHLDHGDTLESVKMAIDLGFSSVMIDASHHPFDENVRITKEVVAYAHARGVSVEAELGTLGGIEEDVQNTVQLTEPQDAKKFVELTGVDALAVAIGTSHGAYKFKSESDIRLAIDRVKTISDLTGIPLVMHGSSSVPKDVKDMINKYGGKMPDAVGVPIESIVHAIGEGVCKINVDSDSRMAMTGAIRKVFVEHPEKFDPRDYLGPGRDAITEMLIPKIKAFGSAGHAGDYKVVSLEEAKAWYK
#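 40 nM FBPA preincubated 10 min at RT with compound (up to 57.5 uM final), then substrate plus GAPDH/TPI/NAD/arsenate coupling and diaphorase/resazurin added. Fluorescence read after 20 min at RT, 525/598 nm.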
# FMDV inh: High Throughput Screening for Foot and Mouth Disease Virus Antivirals; FMDV antiviral cell-based qHTS; Potency, µM (titrated, usually from 57.9 µM), without a hit: at the top dose activity change, negative = inhibition, actives largely listed as inhibitors; 410,000 compounds, 1.2% hits; AID 1159524, 2015; calls by dose curve; tested in HEK293T cells; further: read-out not given here; potency means the concentration at half of the fitted maximal effect; nearly all actives have a fitted effect of over 45% in size
# HCV inh: qHTS Assay for Inhibitors of Hepatitis C Virus (HCV) | Huh7.5.1 HCVcc-Cre infection, luciferase reporter, 44 h | Potency, µM (top dose mostly 41.8 µM), inactives show at the top dose activity change, negative = inhibition, most hits filed as inhibitors | 340,000 compounds, 3.4% hits; further: potency means the concentration at half of the fitted maximal effect
#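 Reporter virus HCVcc-Cre (~0.5 moi) infects cells exposed to compound; seeding density 1,000 cells/well with 4 h settling beforehand. Luminescence, 15 sec read, taken 44 h post-infection following a 15 min RT substrate incubation.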
# Vaccinia mCherry: qHTS for Stage-Specific Inhibitors of Vaccinia Orthopoxvirus: mCherry Reporter Primary qHTS; Potency, µM (highest dose often 36.5 µM), for inactives: at the top dose activity change, negative = inhibition, usual class: inhibitors; AID 720579, 2013; Vaccinia virus mCherry reporter infection, fluorescence; 310,000 compounds, 0.63% hits; calls by dose curve; tested in A549 cells; further: potency means the concentration at half of the fitted maximal effect; nearly all actives have a fitted effect of over 35% in size
# HCMV inh: qHTS Assay for inhibitors of the human cytomegalovirus (HCMV) | HFF cells, HCMV-luciferase reporter, 72 h; active compounds read low | activity change, negative = inhibition, % at 57.5 µM | 410,000 compounds, 4.5% hits | AID 1259415, 2018; in the data active means activity change below about -60%; inconclusive means no clear call, values can overlap the other calls; inactive means above about -39%
#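 Human foreskin fibroblasts infected with luciferase-reporter HCMV at MOI 1 PFU/cell, compounds at two doses. Luciferase measured 72 h post infection; normalized to buffer-only basal and Salinomycin (10uM) controls.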
# Active calls of the source: *; i = inactive; u = inconclusive; x = not tested or not shown; ! = not confirmed by another sample; [ ] = another dose, or the depositor's remark. This is a sample that favours compounds with a hit; in the whole collection about 7.5% have one here. Unless noted, the call rests on the fitted dose curve; in most records, active means well fitted curve in the direction sought with a large enough effect; inconclusive means small, poorly fitted or top-dose-only effect, or another doubt; inactive means no such curve, though single readings can be large; an effect the other way counts as inactive or inconclusive. On the % scale 0 is the no-effect control and ±100 the full control effect.
SMILES,VACV Venus inh,FBPA Giardia inh,FMDV inh,HCV inh,Vaccinia mCherry,HCMV inh
O=C(O)c1cccnc1Nc1ccc(Cl)cc1,24%,23%,18%,5%,u,-72*
CCCCOc1ccc(C(=O)Nc2ccc3c(c2)CCCN3C(=O)c2cccs2)cc1,u,x,25µM*,x,u,-87*
O=C(CSC1=NS(=O)(=O)c2ccccc21)Nc1ccccc1,10µM*,-20%,u,17%,13µM*,33
CCc1ccc(C(=O)c2cn(CC(=O)Nc3ccc(F)cc3)c3ccc(OC)cc3c2=O)cc1,-8%,x,-25%,x,-14%,-71*
Oc1ccc(-c2csc(Nc3ncccn3)n2)cc1O,-28%,u,-75%,11µM*,u,111
O=C(c1c[nH]c2ccccc12)C(O)C(c1ccccc1)N1CCOCC1 (stereo not given),-10%,0%,23%,9%,x,31
CN(C)CCN(Cc1ccco1)C(=O)c1cc2c(Cl)nc3ccccc3c2s1,x,3%,-28%,10µM*,x,u
CN1CCc2nc(SCC(=O)Nc3ccc(OC(F)(F)F)cc3)c(C#N)c(-c3cccs3)c2C1,1%,u,2%,13µM*,-17%,-39
O=C(CC1C(=O)NCCN1Cc1ccc(F)cc1)NCCCn1cccn1 (stereo not given),x,-16%,3%,15%,x,-26
Cc1csc2nc(CCNS(=O)(=O)c3ccc(F)cc3)cn12,-5%,x,-6%,x,-14%,u
CCCCc1c(-c2ccccc2)ncn1CCc1ccccc1OC,u,x,25µM*,x,u,-75*
CC(C)(C)c1ccc(-n2ncc3c2CCCC3NC(=O)c2cnccn2)cc1 (stereo not given),-21%,-2%,-14%,4.5µM*,u,-63*
O=C(Cc1ccc(Cl)cc1Cl)Nc1ccncc1,-14%,10%,u,8.9µM*,i,-66*
C[C@H](NC(=O)[C@H]1N2C(=O)c3ccccc3C2SC1(C)C)C(=O)N1CCN(C)CC1 (stereo not given in full),-11%,-5%,9%,10%,i,-17
COC(=O)[C@H](Cc1ccccc1)NC(=O)[C@H]1C[C@@H]1[C@H](NC(=O)OCc1ccccc1)c1ccccc1,x,2%,x,x,x,x
O=C(c1cnccn1)N1CCC2(CC1)CN(Cc1nccs1)C2,x,1%,1%,x,x,x
Cc1ccccc1-n1nc2c(c1NC(=O)C1CCCC1)CS(=O)(=O)C2,x,-3%,-7%,-7%,x,6
COc1ccc(SC[C@H](C)CN2CC[C@H](NC(=O)OCc3ccccc3)CCC2=O)cc1,-27%,x,u,u,-9%,-13
O=C(CN1CCCC1)Nc1ccc(OCc2ccccc2)cc1,u,0%,20%,10µM*,u,46
Cc1ccc(-c2csc3nc(-c4ccncc4)[nH]c(=O)c23)cc1,-5%,2%,-26%,5.6µM*,-5%,20
Cc1ccc(-c2cc(C(F)F)n3ncc(C(=O)Nc4c(C)nn(Cc5c(Cl)cccc5Cl)c4C)c3n2)cc1,-14%,4%,-19%,-15%,i,-77*
O=C(/C=C/c1ccc2c(c1)OCO2)c1c(O)n(CCc2ccccc2)c(=O)[nH]c1=O,2%,-5%,13µM*,8%,-6%,-84*
O=C(NC1CC1)c1cc(-c2ccc(Br)cc2)nc2ccccc12,x,x,-22%,4%,x,0
Cc1ccc(C2C(C#N)=C3N=C(N)c4ccccc4N3C3=C2C(=O)CCC3)cc1 (stereo not given),x,-28%,6%,u,x,-22
CCOc1ccc(CNC(=O)c2cc3oc4ccccc4c3n2C)cc1,7%,3%,5%,-14%,10µM*!,-83*
SMILES,VACV Venus inh,FBPA Giardia inh,FMDV inh,HCV inh,Vaccinia mCherry,HCMV inh
CC12Nc3ccccc3C(=O)N1Cc1cnnn1-c1cc3c(cc12)OCO3 (stereo not given),x,x,x,x,x,-3
C/C=C/c1ccc(OCCCNC(C)CC)c(OC)c1 (stereo not given),x,u,-8%,-17%,x,-10
Cc1sc(NC(=S)NC(=O)CCc2ccccc2)c(C(N)=O)c1C,u,u,-1%,u,u,-83*
O=C(O)c1cc(S(=O)(=O)NC(Cc2c[nH]c3ccccc23)C(=O)O)ccc1Cl (stereo not given),x,-11%,-2%,16%,x,54
CC(=O)N1CCCc2ccc(NS(=O)(=O)c3ccc(C)c(C)c3)cc21,-20%,-11%,-7%,u,-17%,-34
COc1cc(Nc2cc3[nH]c(-c4ccccc4)cc3cn2)cc(C(F)(F)F)c1,x,x,x,x,x,-11
O=C(Nc1ncccn1)c1cccc(F)c1,x,9%,1%,14%,x,-76*
O=C(Cn1cccn1)N1CCCC(N2CCN(c3cccc(C(F)(F)F)c3)CC2)C1 (stereo not given),3%,4%,1%,x,-19%,-3
CC1CCN(CCCn2c(SCC(=O)Nc3ccccc3Cl)nc3ccccc3c2=O)CC1,-17%,4%,-13%,11µM*,-11%,-12
COc1ccc(CC(=O)Nc2ccc(F)c(Cl)c2)cc1S(=O)(=O)N1CCOCC1,x,x,-5%,u,x,-23
CN(C)S(=O)(=O)N1CCN(S(=O)(=O)c2ccc(F)cc2)CC1,-7%,9%,0%,16%,i,7
COc1ccc(N2CCN(C(=O)[C@@H](NC(=O)c3ccccc3Cl)C(C)C)CC2)cc1,-4%,5%,2%,-16%,u,-35
CCn1c2ccc(/C(C)=N\O)cc2c2cc(/C(C)=N\O)ccc21,-3%,-2%,-14%,10µM*,3%,5
COc1ccc(Cl)cc1C(=O)Nc1ccc2c(c1)OCO2,2%,-20%,15%,11µM*,-11%,260
COc1cccc(C2=NS(=O)(=O)N(C)C(C(=O)Nc3ccccc3SC)=C2)c1,-9%,x,-13%,x,-7%,1
CC1=CC(C)(C)Nc2ccc(OC(=O)C(C)N3C(=O)c4ccccc4C3=O)cc21 (stereo not given),x,-1%,28µM*,u,x,-74*
Cc1ccc(-c2csc3ncnc(SCC(N)=O)c23)cc1,-17%,1%,-26%,u,0%,-28
CNc1ccc(/C=C/c2ccnc3ccccc23)cc1,12%,x,x,x,-22%,x
COc1ccc(NC(=O)C2=C(C)Nc3ncnn3C2c2ccc(O)cc2)cc1 (stereo not given),2%,x,5%,x,9%,7
C[C@H](CO)N1C[C@H](C)[C@@H](CN(C)Cc2ccc(C(=O)O)cc2)Oc2c(NC(=O)C3CC3)cccc2C1=O,-1%,x,-10%,-5%,2%,-30
N#Cc1ccsc1NC(=O)C1CC(=O)N(Cc2ccccc2)C1 (stereo not given),2%,x,9%,15%,-10%,-35
N#CC1CC(c2ccccc2)=NN1c1ccccc1[N+](=O)[O-] (stereo not given),-17%,-6%,22%,u,-11%,-64*
